Screens as filed in PubChem.
Rows were chosen to be rich in hits. Some 0.44% of all compounds tested hit in one or more screens of this group.
ABCB6 inh 2 = inhibitors of human ABC transporter ABCB6. Q9NP58. K562-ABCB6 porphyrin accumulation, flow cytometry, 1 h; active compounds read low. fluorescence ratio to DMSO, % at 10 µM. actives 0.19% (n = 360,000);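 active = fluorescence ratio to DMSO below 75%, the collection mean minus 3 SD; inconclusive = too few cells collected in the well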;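 note: signal is porphyrin accumulated inside mitochondria; lower ratio means ABCB6 inhibition with less porphyrin fluorescence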
VLA-4 inh = inhibition in a human VLA-4 binding assay; P13612; VLA-4 expressing cells, ligand binding flow cytometry; inhibition, % (about 7 µM as worked out from the volumes in the protocol); actives 0.2% (n = 330,000); in the data active = inhibition above about 50%
PolyA inhibitor = yeast polyadenylation inhibition | S. cerevisiae SKY197-pL101 polyadenylation reporter, beta-gal luminescence; efflux-impaired pdr1/pdr3 knockout yeast; score 100 = 6 SD above DMSO | activity score, % at 12 µM | actives 0.02% (n = 300,000);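 active = lowest replicate activity score at least 50, where 100 means six control SD above control mean; inconclusive = lowest score under 50 but half or more replicates reach 50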;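 note: yeast exposed to compound for 9 h at 30 °C; higher score means more reporter readthrough which indicates perturbed polyadenylation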
JMJD2C inh = human JMJD2C demethylase inhibition; Q9H3R0; GST-JMJD2C(1-420) H3K9me3 demethylation, DELFIA europium; inhibition, % at 2.35 µM; actives 0.069% (n = 330,000);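 active = more than half of a compound's replicate wells show inhibition beyond 50%, single wells judged on their own value; inconclusive = some, but no more than half, of replicates pass 50% inhibition; inactive = no replicate passes 50% inhibition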;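 note: signal counts dimethyl H3K9 product captured on neutravidin plate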
Target sequence (Q9H3R0 1-420 limits assumed): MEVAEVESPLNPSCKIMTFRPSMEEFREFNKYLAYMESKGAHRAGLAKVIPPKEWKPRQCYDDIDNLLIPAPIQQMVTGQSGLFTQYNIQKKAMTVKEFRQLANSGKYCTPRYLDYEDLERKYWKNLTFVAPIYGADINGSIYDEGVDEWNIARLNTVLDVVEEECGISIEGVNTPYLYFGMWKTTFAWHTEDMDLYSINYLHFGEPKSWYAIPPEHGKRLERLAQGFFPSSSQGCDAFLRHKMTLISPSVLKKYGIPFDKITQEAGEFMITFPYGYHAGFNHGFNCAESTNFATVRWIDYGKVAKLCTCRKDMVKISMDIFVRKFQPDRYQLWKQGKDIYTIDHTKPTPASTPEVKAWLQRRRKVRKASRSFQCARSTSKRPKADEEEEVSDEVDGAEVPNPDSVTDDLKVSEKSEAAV
VLA-4 mod pick = confirmation of allosteric modulators of human VLA-4 integrin; shares compounds with VLA-4 inh; U937 cells, HUTS-21 LIBS mAb binding, flow cytometry; LDV ligand present at threefold Kd; inhibition, % at 6.7 µM; actives 2% (n = 1,300); in the data active = inhibition above about 40%
Large screens that a line does not name were inactive (follow-up assays come after a bar, where shown); ! = a repeat was not active.

CCCNC(=O)c1cc(C2CCCCN2C(=O)CCc2ccccc2)on1 (stereo not drawn)	none (no result: VLA-4 inh, PolyA inhibitor, JMJD2C inh)
CCCN1CCN(CCCNC(=O)c2ccc3nc(N4CCC(C)CC4)sc3c2)CC1	none | VLA-4 mod pick inactive
Cc1cc(-c2nnc(SCC(=O)Nc3ccc(F)cc3F)n2N)n[nH]1	VLA-4 inh 49.8 | VLA-4 mod pick inactive
c1csc(CNc2ccn3nc(-c4ccc(OCCN5CCOCC5)cc4)cc3n2)c1	none (no result: VLA-4 inh, PolyA inhibitor, JMJD2C inh)
O=C(Nc1ccc2cn[nH]c2c1)c1c(Cl)cccc1Cl	none
N#CC(C#N)=C1C=CC=CN1/C(=C\c1ccco1)C(=O)c1ccc(-c2ccccc2)cc1	VLA-4 inh 50 (no result: PolyA inhibitor) | VLA-4 mod pick inactive
COc1ccc(CC(=O)NC(C)c2nnc(SCC(=O)c3ccc(OC)cc3)n2C)cc1 (stereo not drawn)	none
CSc1ccc(C(=O)c2[nH]c(=O)[nH]c2C)cc1	VLA-4 inh 54.9 | VLA-4 mod pick inactive
Cc1ccc(CSCC(=O)N2CCN(Cc3ccc4c(c3)OCO4)CC2)cc1	none
CN(C)S(=O)(=O)c1cc(NC(=O)COC(=O)c2nc(Cl)ccc2Cl)ccc1Cl	none (no result: PolyA inhibitor)
COC(=O)c1c(C)[nH]c(C(=O)C(C)OC(=O)C2CC2)c1C (stereo not drawn)	none (no result: PolyA inhibitor) | VLA-4 mod pick inactive
CCn1cc(C(=O)N[C@@H](CCSC)C(=O)NCCOC)c(=O)c2cc3c(cc21)OCO3	none
Cc1ccc2[nH]c(O)c(N=NC(N)=S)c2c1	none
N#CC(C#N)=C1C=CC=CN1/C(=C\c1ccco1)C(=O)c1ccc(Cl)cc1	none (no result: PolyA inhibitor)
O=C(NCCCNc1ccc(C(F)(F)F)cc1[N+](=O)[O-])c1cc(F)c(F)cc1Cl	VLA-4 inh 94 | VLA-4 mod pick inactive
O=C(NNS(=O)(=O)c1ccc(F)cc1)c1ccccc1F	none
COc1cc(OC)cc(C(=O)NC(=S)NCc2ccco2)c1	none
N#CCCN(CCC#N)C(=O)COc1ccc(Cl)cc1Cl	none
Cc1cc(Cl)ccc1NC(=O)Cn1cncn1	VLA-4 inh 52.9 | VLA-4 mod pick inactive
CCc1cccc(C)c1NC(=O)c1ccc2nc(N3CCOCC3)sc2c1	VLA-4 inh 50.3 | VLA-4 mod pick inactive
CC(=O)Oc1ccc(-c2cccc(C(=O)OCC(=O)Nc3ccccc3Oc3ccccc3)c2)cc1	JMJD2C inh inconclusive
Cc1cccc(NC(=O)NCC2CC2)c1	none
COc1cc(C(=O)NCCN2CCOCC2)cc(OC)c1OC	none
CCSC(=O)NC1CCCCC1	none
CCN1CCN(Cc2ccc(NC(=O)c3cc(NC(=O)N4CCNC4=O)cc(OC)c3)cc2C(F)(F)F)CC1	VLA-4 inh 55 | VLA-4 mod pick inactive
C[C@H](NCCc1ccc(O)cc1)[C@H](O)c1ccc(O)cc1	VLA-4 inh 52 (no result: PolyA inhibitor, JMJD2C inh) | VLA-4 mod pick inactive
O=C(COC(=O)c1ccccc1)NC1CCCCCC1	none (no result: PolyA inhibitor) | VLA-4 mod pick inactive
Cc1ccc2c([N+](=O)[O-])c(C)ccc2n1	VLA-4 inh 51 | VLA-4 mod pick inactive
COc1ccc(NC(=O)CCN2C(=O)c3cccc([N+](=O)[O-])c3C2=O)cc1	VLA-4 inh 51 | VLA-4 mod pick inactive
COc1ccc(Cn2nnc3ccccc32)cc1	none
FC(F)(F)c1ccccc1NC(=S)N1CCc2ccccc2C1	none
Cc1ccc(C(=O)NCc2ccc3c(c2)OCO3)cc1S(=O)(=O)N1CCOCC1	none
CCCn1c(SCC(=O)NC(C)C)nc2sc3c(c2c1=O)CCC3	none
COc1ccc(NC(=O)C2CCN(S(C)(=O)=O)CC2)cc1OC	none
CCCC[C@@H]1CNC(=O)C(=O)N1CCCc1cc(OC)c(OC)c(OC)c1	VLA-4 inh 58 | VLA-4 mod pick inactive
C[C@H]1COC(=O)[C@H](Cc2ccc(F)cc2)C/C=C\C[C@H](CC(=O)N(CCO)Cc2ccccc2)C(=O)N1	VLA-4 inh 112.9 (no result: PolyA inhibitor) | VLA-4 mod pick inactive
COc1cc(CCCN2C(=S)NC[C@@H]2Cc2ccccc2)cc(OC)c1OC	none
CCN(CC)CCN1C(=O)C(=O)/C(=C(/O)c2cnn(-c3ccccc3)c2C)C1c1cccnc1 (stereo not drawn)	none
COc1ccc2c(CCNC(=O)CN3C(=O)c4ccccc4C3=O)c[nH]c2c1	none
O=C(NCCCNc1ccc(C(F)(F)F)cc1[N+](=O)[O-])c1ccc(Cl)cc1	none
COc1ccc(-c2csc(Nc3ncccc3C)n2)cc1	VLA-4 inh 92.2 | VLA-4 mod pick inactive
CC(=O)NCCc1ccc(O)cc1	none
CC(=O)NN1C(=O)/C(=C2/Sc3ccccc3N2C)SC1=S	JMJD2C inh inconclusive | VLA-4 mod pick inactive
CCCCN(CCCNC(=O)c1ccc2nc(N3CCOCC3)sc2c1)Cc1ccccc1	none | VLA-4 mod pick inactive
CSc1cccc(NC(=O)C2CCN(S(C)(=O)=O)CC2)c1	none
C=CCn1c(N)c(C(=O)N2CCOCC2)sc1=S	none
COc1ccc2c(c1)N(C)/C(=C1/SC(=NCc3ccccc3)N(c3ccccc3)C1=O)S2	VLA-4 inh 90 | VLA-4 mod pick inactive
COc1ccc(N2CCN(S(=O)(=O)c3ccc(-c4cc(C)no4)s3)CC2)cc1	none
Cc1ccc(NC(=O)c2cc(N3C(=O)C=CC3=O)ccc2N2CCOCC2)cc1Cl	VLA-4 inh 83.3 | VLA-4 mod pick 51.7
Cc1cc(C)[n+]2n1C(=O)C(c1ccccc1)=C2[O-]	none
N#CC1=C(S)N=C(N)C(c2nc(-c3ccccc3)cs2)C12CCCC2 (stereo not drawn)	VLA-4 inh 91 | VLA-4 mod pick inactive
Cc1ccc(C)c(NC(=O)c2cc(S(=O)(=O)N3CCCCC3)ccc2N2CCOCC2)c1	VLA-4 inh 51 (no result: PolyA inhibitor) | VLA-4 mod pick inactive
CC(OC(=O)c1ccccc1O)C(=O)Nc1cccc(Cl)c1 (stereo not drawn)	none | VLA-4 mod pick inactive
CC(C)(C)NC(=O)CN1C(=O)NC(c2ccccc2)(c2ccccc2)C1=O	none
Cc1ccc(C)c(N2CCN(C(=O)C3CCN(S(=O)(=O)c4c(C)noc4C)CC3)CC2)c1	none
O=C(NCc1cccc(Cl)c1)c1ccc2nc(N3CCOCC3)sc2c1	none | VLA-4 mod pick inactive
